Hit rate of the full screen: of about 360,000 compounds, about 2,200 (0.61%) were called active. This is one part of a sample in which actives are shown more often than they occur. Unmarked numbers belong to inactive results.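 Rule for the calls: active = inhibition above a per-plate cutoff, the plate's mean sample inhibition plus 3 SD (cut at about 24% in these data); inactive = the rest.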
assay: nonselective inhibitors of ATP calcium response in CHO-K1, primary screen, counter-screen for M1 antagonist project, cell-based, Fluo-8 calcium fluorescence, full deck, 1536-well (AID 602250); details: CHO-K1 parental, ATP-induced calcium, Fluo-8 fluorescence; at 3 µM; active compounds read high;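 note: 0% = DMSO plus EC80 ATP and 100% = DMSO alone without ATP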

Row | SMILES | inhibition
1 | Cc1ccc(Nc2nc(CSc3nnnn3-c3ccccc3)cc(=O)[nH]2)cc1 | 2%
2 | O=C(CSc1nnnn1-c1ccc2c(c1)CCC2)Nc1ccc2c(c1)OCCO2 | 16.9%
3 | COc1ccc(S(=O)(=O)Nc2ccc3oc(C)c(C(C)=O)c3c2)cc1 | 9.32%
4 | COCc1[nH][nH]c(=O)c1C=Nc1ccc(F)cc1F | 3.8%
5 | CCCOCC(O)CC(CC)C(=O)NNC(=S)Nc1ccccc1 (centres undefined) | 1.16%
6 | O=C(NCCCc1ccccc1)c1cc(COc2c(F)cccc2F)on1 | -16.9%
7 | CN(C(=O)CN1C(=O)NC(C)(CCc2ccccc2)C1=O)c1ccccc1 (centres undefined) | -3.27%
8 | O=C(Nc1ccccc1C(=O)NCC1CCCO1)c1ccccc1F (centres undefined) | -7.11%
9 | CC(=O)Nc1ccc(N2C(=O)CC(Sc3nccc(C)n3)C2=O)cc1 (centres undefined) | 23.8% (active)
10 | O=C1c2ccccc2C(=O)N1CC1c2ccccc2CCN1S(=O)(=O)c1ccccc1 (centres undefined) | -4.18%
11 | O=C(NCC(=O)N1CCC2(CC1)NCCc1[nH]cnc12)c1ccc(Br)cc1 | -11.4%
12 | O=C1CN(C(=O)COC(=O)c2cnc(Cl)c(Cl)c2)c2ccccc2N1 | -25%
13 | O=C(NCCCO)c1cc2c([nH]c3ccccc32)c(-c2ccc(F)cc2)n1 | -6.07%
14 | CC1CCCCN1S(=O)(=O)CCNC(=O)c1ccccc1 (centres undefined) | 14.2%
15 | Cc1cc(C)cc(C(=O)N(CCc2ccccc2)C2=CC3CCC(C2)N3C)c1 (centres undefined) | -5.45%
16 | O=C(COC(=O)CCCSc1nc2ccccc2[nH]1)Nc1ccc(Oc2ccccc2)cc1 | 0.31%
17 | O=C(Nc1nnc(C2CC2)s1)c1ccccn1 | -5.35%
18 | CC(C)Oc1ccc(S(=O)(=O)N2CCOCC2)cc1NC(=O)C1CSC2(C)CCC(=O)N12 (centres undefined) | 0.94%
19 | Cc1cc(C)n(CC(=O)Nc2ccc([N+](=O)[O-])cc2)n1 | -4.31%
20 | CCCCNC(=O)CSc1nc2ccc(NC(=O)CSc3nnc(N)s3)cc2s1 | -6.75%
21 | CCCCn1c(=S)[nH]c2cc(S(=O)(=O)N3CCCCC3)ccc21 | -12.6%
22 | CC(=O)c1c(C)[nH]c(C(=O)COC(=O)c2cccc(S(=O)(=O)N(C)c3ccccc3)c2)c1C | 43.1% (active)
23 | CN(C)c1ccc(CSc2ccccc2)cc1 | -21.6%

Row | SMILES | inhibition
24 | N#Cc1cc([N+](=O)[O-])ccc1NCC1CCCO1 (centres undefined) | -8.37%
25 | N#Cc1c(NCCO)ccc([N+](=O)[O-])c1NCCO | -7.72%
26 | O=C(C1CCN(S(=O)(=O)c2cccs2)CC1)N1CCCCCC1 | -13.2%
27 | Cc1cccc(OCC(O)Cn2c(=N)n(CCN3CCOCC3)c3ccccc32)c1 (centres undefined) | -12.8%
28 | CC(C)(C)C(=O)Nc1ccc(C(=O)N/N=C/c2ccccc2OC(=O)c2ccc(Cl)cc2Cl)cc1 | 13.2%
29 | O=C(Nn1cc(C(=O)N2CCN(c3ccccc3F)CC2)c2ccccc2c1=O)c1cnccn1 | -2.09%
30 | O=C(Nc1ccc(-n2cccn2)cc1)C1CCN(Cc2ccsc2)CC1 | 9.41%
31 | CCN1/C(=C\c2ccc3ccccc3[n+]2CC)Sc2cc(C)ccc21 | 47.2% (active)
32 | Cc1cc(=O)oc2c(C)c(OCC(=O)NCCN3CCOCC3)ccc12 | -7.03%
33 | S=C(NCC1COc2ccccc2O1)Nc1ccc(Br)cc1 (centres undefined) | 32.9% (active)
34 | CCCC1(C(=O)OCC)NC(c2ccc(N(C)C)cc2)C2C(=O)N(c3ccc4c(c3)OCCO4)C(=O)C21 (centres undefined) | -5.19%
35 | COC(=O)c1nc(NC(=O)c2ccc(F)cc2)n[nH]1 | -11.8%
36 | Cc1c(C)n(Cc2ccc(Cl)cc2)c2ccc(C(=O)NCCCN3CCOCC3)cc12 | 31.3% (active)
37 | Cc1nn(-c2ccccc2)c(C)c1/C=N/NC(=O)CSc1nc2ccccc2c(=O)n1-c1ccccc1 | 14.8%
38 | O=C(CC(O)(C(F)(F)F)C(F)(F)F)Nc1ccc(Cl)c(Cl)c1 | 42.9% (active)
39 | Cc1cc(OCC(=O)Nc2c(C)n(C)n(-c3ccccc3)c2=O)ccc1[N+](=O)[O-] | -14.3%
40 | CC(=O)c1cc(C#N)c(SCC(=O)Nc2nccs2)nc1C | -13.3%
41 | Nc1nnc(SCC(=O)Nc2ccc3nc(SCC(=O)Nc4ccccc4)sc3c2)s1 | 30% (active)
42 | Cn1c(SCC(=O)N2CCCCC2)nc2c(c1=O)SCC2 | 8.86%
43 | O=C(NCC(c1cccs1)N1CCOCC1)c1cc(Cl)ccc1[N+](=O)[O-] (centres undefined) | 10.5%
44 | O=C(COc1ncnc2c(Cl)cc(Cl)cc12)N1CCN(S(=O)(=O)c2ccccc2)CC1 | -14%
45 | COc1cc(OC)nc(N/N=C(\c2ccccc2)c2ccncc2)n1 | -9.28%
46 | CCC(=O)N1c2ccc(S(=O)(=O)NCc3ccco3)cc2CC1C (centres undefined) | -18.4%

Row | SMILES | inhibition
47 | Cc1nc(SCC(=O)NC2CCCC2)[nH]c(=O)c1C | -8.77%
48 | Cc1n[nH]c(=O)c2c(NC(=O)CSc3cc(Cl)ccc3Cl)oc(C)c12 | -14.8%
49 | Cc1ccccc1CSCCNC(=O)c1ccc(N(C)S(=O)(=O)c2ccccc2)cc1 | -7.28%
50 | Cc1ccccc1C(=O)NCCN=C1NS(=O)(=O)c2ccccc21 | 27.1% (active)
51 | CCOC(=O)c1cnc(SCC(=O)Nc2cccc(OC)c2)nc1N | 11.2%
52 | CCOc1ccc(C2NC(=S)NC3=C2CCc2ccccc23)cc1 (centres undefined) | 4.36%
53 | COc1ccc(-c2nc(SCC(=O)N3CCOCC3)n[nH]2)cc1 | -11.8%
54 | OC(CN=c1sc2ccccc2n1CC(O)COc1ccccc1)COc1ccccc1 (centres undefined) | 62.5% (active)
55 | Cc1cc(-c2nnc(SCC(=O)Nc3ccc(S(N)(=O)=O)cc3)n2N)n[nH]1 | -13.8%
56 | Cn1c(=O)[nH]c(=O)c2c1nc(N(CCO)Cc1ccccc1)n2Cc1ccccc1Cl | -11.1%
57 | CCCCCCN1C[C@@H](O)[C@H](n2cc(COC(=O)c3ccccc3)nn2)C[C@@H]1c1ccc(Cl)cc1 | 0.85%
58 | CC1CCCN(CC(O)COc2ccc3c(c2)OCO3)C1 (centres undefined) | -7.13%
59 | CCOC(=O)c1c(NC(=O)C2CC=CCC2C(=O)O)sc(C)c1CC (centres undefined) | -0.11%
60 | O=C(CCn1nnnc1CN1CCOCC1)N1CCC(c2ccccc2Cl)C1 (centres undefined) | -9.8%
61 | CCCCCCCCn1c2c(c(=N)c3c1CCC3)CCCC2 | 32.5% (active)
62 | CC1(C)C2CCC13CS(=O)(=O)NC3C2 (centres undefined) | -9.03%
63 | O=C(c1ccc(C(F)(F)F)cc1)C1CCCN(C(=O)c2csnn2)C1 (centres undefined) | -23.1%
64 | COc1ccc(NC(=O)C(NC(C)=O)C(=O)NCc2ccccc2Cl)cc1 (centres undefined) | 1.86%
65 | CCOC(=O)C1(C)CCCN(C(=O)c2cccc(Cl)c2)C1 (centres undefined) | -16.1%
66 | O=C(O)/C=C/c1ccc(S(=O)(=O)N2CCCCCC2)cc1 | -2.18%
67 | Cc1cc(C)c2oc(C(=O)Nc3ccc(S(=O)(=O)Nc4nccc(C)n4)cc3)cc(=O)c2c1 | -10.7%
68 | O=C(Nc1ccc(-c2ccc3nncn3n2)cc1)C1CCCCC1 | -5.78%
69 | Cc1ccc(S(=O)(=O)N2C[C@]3(O)C[C@@H]4C(=O)N(c5ccccc5)C(=O)[C@@H]4C[C@]3(OC(=O)NC3CC3)C2)cc1 | -3.35%

Row | SMILES | inhibition
70 | OC(COc1ccccc1)CN1CCN(c2cccc(Cl)c2)CC1 (centres undefined) | -14.9%
71 | COc1cc(/C=C(\C#N)C(=O)Nc2ccc3ccccc3c2)c([N+](=O)[O-])cc1OC | 0.2%
72 | O=C(O)c1ccccc1-c1ccccc1C(=O)Nc1nccs1 | -12.8%
73 | CSc1nccc(NC(=O)c2ccc(C(C)(C)C)cc2)n1 | 24.6% (active)
74 | COc1ccc2cc(C(=O)NCC3CCCO3)[nH]c2c1 (centres undefined) | -13.7%
75 | Cc1ccc(NC(=O)c2sccc2C)cc1[N+](=O)[O-] | -7.01%
76 | CN1OC[C@@H]2CN(C(=O)C(C)(C)C)[C@H](c3ccc(-n4ccnc4)cc3)C[C@@H]21 | 28.2% (active)
77 | Cc1cccc2cc3c(N)c(C(=O)N4CCCc5ccccc54)sc3nc12 | 13.5%
78 | CC(=O)N1CCCc2cc(S(=O)(=O)N3CCCC(C(=O)N4CCN(c5cccc(Cl)c5)CC4)C3)ccc21 (centres undefined) | 30.4% (active)
79 | CC(=O)Nc1cccc(/C(C)=N/NC(=O)c2c(-c3ccccc3Cl)noc2C)c1 | 10.5%
80 | COCCNC(=O)/C(C#N)=C/c1cccc(OCc2ccccc2)c1 | -9.6%
81 | COc1ccc(O)c(C=Nc2cc(C)on2)c1 | -9.65%
82 | COc1ccc(C(=O)C2CCCN(C(=O)c3cc(C)on3)C2)cc1F (centres undefined) | -2.55%
83 | CCc1ccc(/C=N/NC(=O)c2ccc(OC3CCCC3)cc2)s1 | 3.77%
84 | Fc1ccccc1CCNc1nnnn1-c1ccccc1 | -1.72%
85 | CCOC(=O)C1=CCC(c2ccc(F)cc2)N(S(=O)(=O)c2ccc(C)cc2)C1 (centres undefined) | 31.3% (active)
86 | CCNC(=S)NCC | -17.7%
87 | O=C(NCC1CCCO1)c1cc2c([nH]c3ccccc32)c(-c2ccc(F)cc2)n1 (centres undefined) | 31.3% (active)
88 | O=C(c1ccc(S(=O)(=O)NCc2ccco2)cc1)N1CCN(c2ccccc2)CC1 | -11.5%
89 | CN(Cc1ccccc1F)C(=O)C(Cc1ccccc1)NC(=O)c1ccccc1 (centres undefined) | 31.8% (active)

Source: PubChem BioAssay AID602250 (The Scripps Research Institute Molecular Screening Center, 2012)
